According to ChEMBL document CHEMBL3988442, “University of Dundee, Small-Polar-MMV Screening Library” (2021):
The campaign covered roughly 66,000 compounds. About 960 (1.5%) showed an effect of 50% or more. Only a selection was taken, and strong results are over-represented in it overall.

Tested on: Trypanosoma brucei
Test: Trypanosoma brucei 72 hour study
Format: functional, organism-based
Parameters: scale not given: in the data most compounds retested in dose-response had high values

SMILES | Percent Effect (30.3 µM, […]) | Percent Effect (30 µM, 30.03 µM)
CC(C)(C)C1CC(=O)Nc2c1cnn2Cc1ccco1 (stereo unspecified) |  | 53.72%
CCNc1nc(-c2cccnc2)c(-c2ccnc(NS(C)(=O)=O)n2)s1 | 1.048% | 
Cc1ccc(CN2C[C@@H]3[C@@H](C(=O)NCC(C)C)CCS(=O)(=O)[C@@H]3C2)cc1.O=C(O)C(F)(F)F | -11.51% | 
Cc1ccc(CN2CCN(C3CCCC3)CC2CCO)o1 (stereo unspecified) |  | -4.422%
COc1ccc(-n2ccnc2-c2ccc(C(=O)O)s2)cc1CO |  | -62.12%
CN(c1ccc(CNC(=O)c2ccc(O)nc2)cc1)C1CCCCC1 |  | -19.08%
COc1ccnc(NC(=O)c2ccsc2)c1 |  | 14.39%
Cc1cnc2n(c1=O)CC(C(=O)Nc1ccon1)CS2 (stereo unspecified) |  | -0.7773%
COc1cccc(Nc2nc(C3CCNCC3)c3sc(C)c(C)n23)c1.Cl | 63.57% | 
Cc1ccc2c(c1)C1(CCNCC1)CN2C(=O)C(C)C | -10.81% | 
CC(C)C(=O)N1CCC(n2nc(-c3ccco3)ccc2=O)CC1 | -15.18% | 
CN(Cc1ccco1)[C@@H]1CN(Cc2ccsc2)C[C@@H]2CCCO[C@@H]21.O=C(O)C(F)(F)F.O=C(O)C(F)(F)F |  | 27.39%
Cc1cccc2nc(-c3nc4c([nH]3)CCCNC4=O)cn12 |  | 66.46%
Cc1cc(-c2cnc(NCc3ccc4c(c3)OCO4)nc2C(C)C)on1 | 70.78% | 
CN(C)CCCNC(=O)c1cnc(Cc2ccc(F)cc2)s1 |  | 52.82%
O=C(C1CCCC1)N1CCC(c2ccnc(Nc3cnccn3)n2)C1 (stereo unspecified) | 9.82% | 
Cc1ccc(CN(CCCn2ccnc2)Cc2[nH]cnc2C)s1.O=C(O)CC(O)(CC(=O)O)C(=O)O | 19.63% | 
COc1cccc([C@@]2(O)CC[C@@H]3CN(C(=O)c4ccn(C)n4)C[C@@H]32)c1 | 1.75% | 
Cc1ncc2c(n1)CN(Cc1cccc3c1OCCO3)CC2 |  | -9.069%
CCN1CCC2(C1)CN(S(=O)(=O)c1cn(C)cn1)C2.O=C(O)C(F)(F)F.O=C(O)C(F)(F)F | -6.671% | 
Cc1oncc1C(=O)N1CC2CC1(C(=O)N(C)C)C2 | -15.18% | 

SMILES | Percent Effect (30.3 µM, […]) | Percent Effect (30 µM, 30.03 µM)
O=C(O)C(F)(F)F.O=C(c1cscn1)N1CC[C@@H]2[C@@H]1CCN2CC1CCOC1 (stereo partly specified) | -46.23% | 
Cc1nc(CN2CCC3(CCN(c4cnn(C)c4)C3=O)C2)cs1.O=C(O)C(F)(F)F (stereo unspecified) | -7.553% | 
CC(C)CN1CCC(NC(=O)c2ccc(F)cc2Cl)CC1 |  | -22.52%
Cn1c(CN2CCN(CC3CCCO3)CC2)nc2ccccc21 (stereo unspecified) | -39.6% | 
CCCc1cc(=O)[nH]c(-n2nc(-c3cccs3)cc2N)n1 |  | -29.48%
CCC(NC(=O)C1CCN(S(C)(=O)=O)CC1)c1ccc(C)c(C)c1 (stereo unspecified) |  | -5.711%
O=C(O)C(F)(F)F.O=C(c1cnoc1)N1CCC[C@]2(C[C@@H](Oc3ccccn3)CO2)C1 |  | -14.73%
COC1CCN(C(=O)Cc2csc(-c3ccccc3)n2)CC1 | 99.67% | 
CC(NC(=O)c1ccc(=O)n(C)c1)c1ccccc1-n1cccn1 (stereo unspecified) |  | -14.43%
Cc1cccc(CNC2CCCc3c2cnn3Cc2ccccc2)c1.Cl (stereo unspecified) | 96.36% | 
Cc1ncc(C(=O)NCCOc2ccccc2F)c(C)n1 |  | -71.35%
CN(C)c1ccc(CN(CCCn2ccnc2)Cc2c[nH]cn2)cc1.O=C(O)CC(O)(CC(=O)O)C(=O)O | 101.7% | 
COc1ccc(C2Nc3cc(Cl)ccc3C3=NCCN32)cc1OC (stereo unspecified) |  | 25.02%
CN(Cc1ccccn1)C1COC2(CCN(Cc3nccs3)CC2)C1 (stereo unspecified) |  | 58.22%
Cc1occc1C(=O)N1CCO[C@H]2[C@@H](Oc3ccccn3)CC[C@@H]21.O=C(O)C(F)(F)F |  | 26.48%
CCc1cc(N2C[C@H](C3CC3)[C@@H](N)C2)nc(N2CCOCC2)n1 |  | -22.85%
CCc1ncc(CN2CCOC(Cc3cccc(F)c3)C2)cn1 (stereo unspecified) | -57.81% | 
Cc1nn(C)c2c(=O)n(CC(=O)NCC3CCCO3)ccc12 (stereo unspecified) |  | -1.766%
Cc1ccc2c(c1)nc1n2[C@@H](CNC(=O)c2cncnc2)COC1 | -3.868% | 
O=C(O)C(F)(F)F.O=C([C@H]1CC[C@@H]2[C@@H](CCN2C2CCCCC2)O1)N1CCOCC1 | 2.517% | 
CN(C(=O)c1ncn2c1CN(C)S(=O)(=O)c1ccccc1-2)C1CC1.O=C(O)C(F)(F)F |  | -19.09%

SMILES | Percent Effect (30.3 µM, […]) | Percent Effect (30 µM, 30.03 µM)
O=C(NCCN1CCCC1)c1cc2c(s1)CCN2C(=O)c1ccccc1 | -8.761% | 
CCN1CCN2CCCN(S(=O)(=O)c3ccc(C)cc3C)C2C1=O (stereo unspecified) | 8.732% | 
Cc1ccc(C(=O)N2Cc3c(CN4CCCCC4)nn(C)c3C2)o1.O=C(O)C(F)(F)F |  | 0.5997%
Cc1cc(C)c(-c2nc(-c3c(C)ncc4c3CCNC4)no2)o1 |  | -0.4206%
Cc1ccc(-c2ccc(C3CNCCO3)nc2)cc1.Cl (stereo unspecified) | 88.62% | 
COc1ccc(C2(NCc3c(C)nc4c(C)cccn34)CCCC2)cc1.O=C(O)CC(O)(CC(=O)O)C(=O)O | -8.607% | 
CC(=O)N1CCC[C@@H](NCc2c[nH]c3ccccc23)[C@@H]1c1ccc(C)s1.Cl | -17.97% | 
CCCc1cncnc1N1CCC(NCCc2ccc(O)cc2)CC1 |  | -6.649%
Cn1cc(-c2csc(N3CCSCC3)n2)cn1 |  | -20.97%
CCN(Cc1ccco1)C(=O)c1cc(OC)c2c(c1)OCCO2 |  | 34.74%
CCn1c(CN2CCC(O)(c3ccc4c(c3)OCO4)CC2)cnc1SC.O=C(O)CC(O)(CC(=O)O)C(=O)O | -5.268% | 
O=C(O)C(F)(F)F.O=C(O)C(F)(F)F.c1cc(CN2CC[C@@H]3[C@@H](CO[C@H]3CN3CCOCC3)C2)cs1 | -46.86% | 
CC1=C[C@@H](CN2CCOCC2)[C@H](C(C)C)C[C@H]1Cc1nnc(C)o1 |  | 60.87%
COc1cccc(CN2CCCC2c2c(C)nn(C)c2C)c1 (stereo unspecified) |  | -36.92%
Cn1ccc2c(C(=O)N3CCN(C(=O)C4CCCC4)CC3)cccc21 | -0.9219% | 
Cc1cnc(N)c(C(=O)C2CCN(C(=O)c3ccccc3F)CC2)c1 |  | 31.22%
COc1ccc(CN2CCn3c(CO)nnc3C2)cc1CN1CCCC1.O=C(O)CC(O)(CC(=O)O)C(=O)O | -29.63% | 
COC(=O)CN1CC(c2nc(Cc3ccccc3)no2)C1.O=C(O)C(=O)O |  | 101%
Cc1nc[nH]c1CN1CCC2(CC1)CC(Nc1ncccn1)CO2.O=C(O)C(F)(F)F (stereo unspecified) |  | -22.29%
